# Results as given in the supplement of paper PMC4466140.
# What was measured:
# Assay in all cases: SPOT peptide array binding signal intensity (averaged, normalized) (arbitrary units (background-subtracted, floor 0; scale differs between SH3 domains)); higher = stronger binding of the SH3 domain to the peptide
# [1] = target: AgAbp1
# Summary of the method: (§1)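 The binding signal is the normalized, background-subtracted spot intensity averaged over replicates; its arbitrary units differ between domains. It was obtained by incubating 10 μg/ml GST-fused SH3 domains from four yeast species overnight at 4°C in TBS-based blocking buffer on cellulose membranes with synthetic 15-mer peptides, cysteines replaced by serines, then detecting with anti-GST antibody, HRP anti-mouse secondary and luminol.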
# [2] = target: AgBbc1
# Summary of the method: as §1
# [3] = target: AgBem1-D1
# Summary of the method: as §1
# [4] = target: AgBzz1-D1
# Summary of the method: as §1
# [5] = target: AgBzz1-D2
# Summary of the method: as §1
# [6] = target: AgCyk3
# Summary of the method: as §1
# [7] = target: AgFus1
# Summary of the method: as §1
# [8] = target: AgHof1
# Summary of the method: as §1
# [9] = target: AgHse1
# Summary of the method: as §1
# [10] = target: AgLsb1
# Summary of the method: as §1
# [11] = target: AgLsb4
# Summary of the method: as §1
# [12] = target: AgMyo5
# Summary of the method: as §1
# [13] = target: AgNbp2
# Summary of the method: as §1
# [14] = target: AgRvs167
# Summary of the method: as §1
# [15] = target: AgSho1
# Summary of the method: as §1
# [16] = target: AgSla1-D1-D2
# Summary of the method: as §1
# [17] = target: AgSla1-D3
# Summary of the method: as §1
# [18] = target: CaAbp1-D1
# Summary of the method: as §1
# [19] = target: CaAbp1-D2
# Summary of the method: as §1
# [20] = target: CaBbc1
# Summary of the method: as §1
# [21] = target: CaBem1-D1
# Summary of the method: as §1
# [22] = target: CaBzz1-D1
# Summary of the method: as §1
# [23] = target: CaBzz1-D2
# Summary of the method: as §1
# [24] = target: CaCyk3
# Summary of the method: as §1
# [25] = target: CaFus1
# Summary of the method: as §1
# [26] = target: CaHof1
# Summary of the method: as §1
# [27] = target: CaHse1
# Summary of the method: as §1
# [28] = target: CaLsb1
# Summary of the method: as §1
# [29] = target: CaLsb4
# Summary of the method: as §1
# [30] = target: CaMyo5
# Summary of the method: as §1
# [31] = target: CaNbp2
# Summary of the method: as §1
# [32] = target: CaRvs167
# Summary of the method: as §1
# [33] = target: CaRvs167-3
# Summary of the method: as §1
# [34] = target: CaSho1
# Summary of the method: as §1
# [35] = target: CaSla1-D1-D2
# Summary of the method: as §1
# [36] = target: CaSla1-D3
# Summary of the method: as §1
# [37] = target: ScAbp1
# Summary of the method: as §1
# [38] = target: ScBbc1
# Summary of the method: as §1
# [39] = target: ScBem1-D1
# Summary of the method: as §1
# [40] = target: ScBzz1-D1
# Summary of the method: as §1
# [41] = target: ScBzz1-D2
# Summary of the method: as §1
# [42] = target: ScCyk3
# Summary of the method: as §1
# [43] = target: ScFus1
# Summary of the method: as §1
# [44] = target: ScHof1
# Summary of the method: as §1
# [45] = target: ScHse1
# Summary of the method: as §1
# [46] = target: ScLsb1
# Summary of the method: as §1
# [47] = target: ScLsb2
# Summary of the method: as §1
# [48] = target: ScLsb3
# Summary of the method: as §1
# [49] = target: ScLsb4
# Summary of the method: as §1
# [50] = target: ScMyo3
# Summary of the method: as §1
# [51] = target: ScMyo5
# Summary of the method: as §1
# [52] = target: ScNbp2
# Summary of the method: as §1
# [53] = target: ScPex13
# Summary of the method: as §1
# [54] = target: ScRvs167
# Summary of the method: as §1
# [55] = target: ScSho1
# Summary of the method: as §1
# [56] = target: ScSla1-D1-D2
# Summary of the method: as §1
# [57] = target: ScSla1-D3
# Summary of the method: as §1
# [58] = target: SpAbp1-D1
# Summary of the method: as §1
# [59] = target: SpBbc1
# Summary of the method: as §1
# [60] = target: SpBzz1-D1
# Summary of the method: as §1
# [61] = target: SpBzz1-D2
# Summary of the method: as §1
# [62] = target: SpCyk3
# Summary of the method: as §1
# [63] = target: SpHof1
# Summary of the method: as §1
# [64] = target: SpHof1-2
# Summary of the method: as §1
# [65] = target: SpHof1-3
# Summary of the method: as §1
# [66] = target: SpHse1
# Summary of the method: as §1
# [67] = target: SpLsb1
# Summary of the method: as §1
# [68] = target: SpLsb4
# Summary of the method: as §1
# [69] = target: SpMyo1
# Summary of the method: as §1
# [70] = target: SpNbp2
# Summary of the method: as §1
# [71] = target: SpPex13
# Summary of the method: as §1
# [72] = target: SpRvs167
# Summary of the method: as §1
# [73] = target: SpSla1-D1-D2
# Summary of the method: as §1
# [74] = target: SpSla1-D3
# Summary of the method: as §1
binder,measurement,setting,value
KRNRLKILLPFLEQS,SPOT peptide array binding signal intensity,[1],7
same,SPOT peptide array binding signal intensity,[2],1.75
same,SPOT peptide array binding signal intensity,[3],102
same,SPOT peptide array binding signal intensity,[4],9
same,SPOT peptide array binding signal intensity,[5],41
same,SPOT peptide array binding signal intensity,[6],0.5
same,SPOT peptide array binding signal intensity,[7],1340
same,SPOT peptide array binding signal intensity,[8],30.5
same,SPOT peptide array binding signal intensity,[9],1380
same,SPOT peptide array binding signal intensity,[10],3.5
same,SPOT peptide array binding signal intensity,[11],126
same,SPOT peptide array binding signal intensity,[12],0.5
same,SPOT peptide array binding signal intensity,[13],102
same,SPOT peptide array binding signal intensity,[14],2.33
same,SPOT peptide array binding signal intensity,[15],200
same,SPOT peptide array binding signal intensity,[16],49.5
same,SPOT peptide array binding signal intensity,[17],12.5
same,SPOT peptide array binding signal intensity,[18],342
same,SPOT peptide array binding signal intensity,[19],154
same,SPOT peptide array binding signal intensity,[20],27
same,SPOT peptide array binding signal intensity,[21],≤ 0
same,SPOT peptide array binding signal intensity,[22],5
same,SPOT peptide array binding signal intensity,[23],66.8
same,SPOT peptide array binding signal intensity,[24],3
same,SPOT peptide array binding signal intensity,[25],4760
same,SPOT peptide array binding signal intensity,[26],0.5
same,SPOT peptide array binding signal intensity,[27],57.2
same,SPOT peptide array binding signal intensity,[28],9.75
same,SPOT peptide array binding signal intensity,[29],21
same,SPOT peptide array binding signal intensity,[30],3
same,SPOT peptide array binding signal intensity,[31],742
same,SPOT peptide array binding signal intensity,[32],61.5
same,SPOT peptide array binding signal intensity,[33],828
same,SPOT peptide array binding signal intensity,[34],1220
same,SPOT peptide array binding signal intensity,[35],5
same,SPOT peptide array binding signal intensity,[36],136
same,SPOT peptide array binding signal intensity,[37],54
same,SPOT peptide array binding signal intensity,[38],2.5
same,SPOT peptide array binding signal intensity,[39],74
same,SPOT peptide array binding signal intensity,[40],20.5
same,SPOT peptide array binding signal intensity,[41],53
same,SPOT peptide array binding signal intensity,[42],102
same,SPOT peptide array binding signal intensity,[43],1980
same,SPOT peptide array binding signal intensity,[44],1.5
same,SPOT peptide array binding signal intensity,[45],2110
same,SPOT peptide array binding signal intensity,[46],3
same,SPOT peptide array binding signal intensity,[47],5
same,SPOT peptide array binding signal intensity,[48],145
same,SPOT peptide array binding signal intensity,[49],9.5
same,SPOT peptide array binding signal intensity,[50],2.5
same,SPOT peptide array binding signal intensity,[51],2.25
same,SPOT peptide array binding signal intensity,[52],130
same,SPOT peptide array binding signal intensity,[53],0.25
same,SPOT peptide array binding signal intensity,[54],18.2
same,SPOT peptide array binding signal intensity,[55],1290
same,SPOT peptide array binding signal intensity,[56],122
same,SPOT peptide array binding signal intensity,[57],3.25
same,SPOT peptide array binding signal intensity,[58],114
same,SPOT peptide array binding signal intensity,[59],1.5
same,SPOT peptide array binding signal intensity,[60],90
same,SPOT peptide array binding signal intensity,[61],≤ 0
same,SPOT peptide array binding signal intensity,[62],3
same,SPOT peptide array binding signal intensity,[63],142
same,SPOT peptide array binding signal intensity,[64],14
same,SPOT peptide array binding signal intensity,[65],624
same,SPOT peptide array binding signal intensity,[66],1780
same,SPOT peptide array binding signal intensity,[67],1.5
same,SPOT peptide array binding signal intensity,[68],56
same,SPOT peptide array binding signal intensity,[69],5.5
same,SPOT peptide array binding signal intensity,[70],443
same,SPOT peptide array binding signal intensity,[71],21
same,SPOT peptide array binding signal intensity,[72],7.5
same,SPOT peptide array binding signal intensity,[73],≤ 0
same,SPOT peptide array binding signal intensity,[74],11
